Experimental data from PubChem BioAssay (NCI).
About 83,000 compounds went through this panel and 20% of them were active in at least one assay; those are over-represented in the sample as a whole.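 The test compound was applied at a single concentration to cells in 96-well plates for 48 hours, and percent growth was recorded.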 Values without a mark were called inactive. Calls of active or inactive are those of the source. Rule for the calls: active = growth percent below 10; inactive = the rest.

Experiments:
Experiment in all cases: NCI-60 one-dose screen, 48 h (100 = growth as untreated, 0 = no growth, -100 = all killed)
Conditions in all cases: 10 µM unless noted
[1] = system: DU-145 prostate
[2] = system: K-562 leukemia
[3] = system: MALME-3M melanoma
[4] = system: MDA-MB-231 breast
[5] = system: RXF 393 renal
[6] = system: SF-268 CNS
[7] = system: SF-295 CNS
[8] = system: SF-539 CNS
[9] = system: UACC-257 melanoma
[10] = system: M14 melanoma
[11] = system: HCT-15 colon
[12] = system: HT29 colon
[13] = system: SNB-75 CNS
[14] = system: SNB-19 CNS
[15] = system: U251 CNS
[16] = system: PC-3 prostate
[17] = system: SK-MEL-5 melanoma
[18] = system: UACC-62 melanoma
[19] = system: LOX IMVI melanoma
[20] = system: SK-MEL-28 melanoma

Compound	growth [1]	growth [2]	growth [3]	growth [4]	growth [5]	growth [6]	growth [7]	growth [8]	growth [9]	growth [10]	growth [11]	growth [12]	growth [13]	growth [14]	growth [15]	growth [16]	growth [17]	growth [18]	growth [19]	growth [20]
Oc1c(Br)cc(Br)c2ccc(Cn3cc(-c4ccccc4C(F)(F)F)nn3)nc12	86%	4.64% (active)	89.6%	109%	60.1%	94.1%	104%	97.3%	79%	94.6%	62.7%	107%	80.8%	94.3%	106%	104%	103%	95.5%	77.2%	96.9%
O=C(Nc1cccc(-c2ccc(Cl)c(C(F)(F)F)c2)c1)C1CCN(Cc2cccc3cccnc23)CC1	10.8%	-6.99% (active)	-75.6% (active)	-24.1% (active)	8.93% (active)	40.1%	-43.9% (active)	-88.7% (active)	19.8%	-68.5% (active)	-83% (active)	-62.2% (active)	40.3%	61.4%	-82.4% (active)	10.8%	-93.4% (active)	25.9%	-98.2% (active)	-67.6% (active)
CSc1nc(N)c(NS(=O)(=O)c2ccc(C(C)=O)cc2)c(=O)[nH]1	110%	96%	100%	104%	96.9%	99.9%	97.3%	112%	105%	89.3%	98.4%	103%	87.6%	107%	112%	102%	97.5%	98.3%	101%	104%
Cc1cc(C)c2c(c1)N(C)c1ncnc(-n3cnc4cc(C)ccc43)c1CC2C (stereo not given)	14.2%	7.57% (active)	45.2%	36.8%	-24.8% (active)	40.4%	1.91% (active)	6.25% (active)	45.3%	5.2% (active)	23.4%	0.933% (active)	29.1%	35.7%	14.6%	20.9%	8.49% (active)	30.7%	46.5%	62.9%
C/C(Cc1ccc(Cl)cc1)=C(\c1ccc(O)cc1)c1ccc(Cl)cc1	101%	89.3%	82.5%	96.6%	100%	95%	95.1%	107%	98.2%	83.7%	85.3%	90.9%	94.7%	104%	102%	71.8%	100%	84.6%	89.9%	95.1%
CCN1C(=S)N(c2ccccc2)C2NC(=S)N(/N=C/C=C/c3ccccc3OC)C21 (stereo not given)	7.01% (active)	8.73% (active)	54.1%	10.5%	26.3%	54.5%	13.7%	-18.3% (active)	43.2%	3.35% (active)	12.9%	1.16% (active)	-1.02% (active)	31.3%	3.1% (active)	30.1%	14.1%	25.7%	15.4%	47.8%
O=C(c1ccncc1)N1N=C(c2ccc(Cl)cc2)C[C@H]1c1cn(-c2ccccc2)nc1-c1ccccc1	99.8%	90.5%	108%	69.6%	87.6%	89.4%	78.8%	81.2%	89.6%	107%	82.4%	104%	72.7%	88.6%	61.1%	79.5%	90.7%	91.7%	79.9%	96%
COc1ccc2c(c1)CC[C@H](O)/C2=C/c1cc(OC)c(OC)c(OC)c1	0.0757% (active)	8.97% (active)	64%	14.5%	15.5%	27.1%	8.44% (active)	-5.68% (active)	47.3%	6.27% (active)	13.9%	0.825% (active)	19.1%	38.3%	13.3%	17.8%	-40% (active)	31.8%	18.2%	61.5%
O=C(/C=C/c1cn(-c2ccccc2)nc1-c1ccc(Cl)cc1)c1ccc(F)cc1	88.7%	57.7%	87.5%	65.6%	100%	83.4%	172%	96.6%	104%	79.3%	58.8%	77%	74.6%	76.1%	76.6%	67.6%	86%	59%	68.7%	106%
O=C(Nc1ccccc1O)c1ccc(CNC(=O)c2sccc2Nc2ccnc(C(F)(F)F)c2)cc1	46.7%	25.1%	-2.09% (active)	53%	47.9%	49.2%	43.6%	48.9%	46.5%	58.3%	47.6%	53%	36.9%	68.9%	40.6%	35.2%	25.1%	27.7%	53.6%	63.6%
COc1ccc(-c2cc(-c3cccnc3)nc3sc4c(=O)[nH]c(-c5ccc(Cl)cc5)nc4c23)cc1OC	105%	85.7%	115%	76.7%	103%	93.4%	99.5%	96.1%	97.5%	106%	97%	96.3%	87.4%	95.9%	82.7%	90.4%	89.9%	90.5%	86%	102%
C=C(C)[C@@H]1CC[C@]2(CO)CC[C@]3(C)[C@H](CC[C@@H]4[C@@]5(C)CC[C@H](NCO)C(C)(C)[C@@H]5CC[C@]43C)[C@@H]12	-69.2% (active)	0.949% (active)	-81.2% (active)	-86.2% (active)	-79.3% (active)	59.1%	57.4%	-95.6% (active)	-51.6% (active)	-62.2% (active)	-80.7% (active)	-39.4% (active)	-94.7% (active)	42.3%	-68.6% (active)	-3.03% (active)	-90.1% (active)	83.6%	-99.8% (active)	-86.3% (active)
CCCCCCCCCc1ccc(OCCOCCOCCOCCOCCOCCOCCOCCOCCO)cc1	31.5%	10.5%	-10.2% (active)	-38.1% (active)	29%	28.1%	0.0887% (active)	29%	-25.2% (active)	-11.3% (active)	10.4%	15.2%	36.6%	28.6%	16.4%	9.37% (active)	-77.3% (active)	11.7%	7.91% (active)	34.4%
N=C(N)c1ccc(-c2ccc(-c3ccc(Cl)cc3Cl)s2)cc1	-24.7% (active)	-7.11% (active)	73.9%	-38% (active)	87.3%	42.4%	-30.6% (active)	-28.9% (active)	88%	41.5%	-70.6% (active)	3.85% (active)	88.5%	10.9%	-45.4% (active)	0.127% (active)	89.3%	74.8%	-89.3% (active)	105%
C[PH+](c1nc2ccccc2nc1[PH+](C)C(C)(C)C)C(C)(C)C.C[PH+](c1nc2ccccc2nc1[PH+](C)C(C)(C)C)C(C)(C)C.[Au+].[Cl-] (stereo not given)	-99.5% (active)	1.72% (active)	-67.1% (active)	-90.3% (active)	-87.9% (active)	-91% (active)	-88% (active)	-91.6% (active)	-88.3% (active)	-100% (active)	-80.9% (active)	-100% (active)	-98.4% (active)	-100% (active)	-86.8% (active)	-83.9% (active)	-100% (active)	-79.5% (active)	-85.5% (active)	-85% (active)
